The source made the active and inactive calls. Calls come from the whole dose curve. Residues, ends and D or L forms follow the SMILES beside them. *: point of attachment. Cbz = O=C(OCc1ccccc1)*

In PubChem BioAssay (NCATS) one finds Z-AUC data, which are given here for 31 compounds.

The assay in a line: qHTS drug screen for cell cycle checkpoint inhibitors in PARPi-resistant BRCA-mutant ovarian cancer cell lines. (AID 1963452). The conditions noted are these: PEO1/OlaR viability, CellTiter-Glo luminescence, 96 h, stronger effect = lower value. The method, boiled down: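 PEO1, PEO4 and PEO1/OlaR ovarian cancer cells, 600 per well, exposed 96 h at 37C to a dilution series. Viability read by CellTiter-Glo luminescence, normalized to DMSO and empty wells; activity summarized as Z-AUC.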
(qHTS replaces the single test concentration by a dilution series.)

Where [1] appears, read: measured here: PEO1 parental Z-AUC.

In the case of `c1ccc2c(Oc3nc(Nc4ccc(N5CCOCC5)cc4)c4ncn(C5CCCCC5)c4n3)cccc2c1`, the Z-AUC was 1.71 (inactive). Moreover, the Z-AUC under setting [1] came out at 1.4. For the same compound, the Z-AUC (measured here: PEO4 Z-AUC) came to 1.58.

For the compound `O=S(=O)(O)CCSSCCS(=O)(=O)O`, the Z-AUC was -0.0996 (inactive). The Z-AUC under setting [1] worked out at 0.123. Also, where the note is “measured here: PEO4 Z-AUC”, the Z-AUC came out at 0.876.

On to `CC(C)[C@H](CO)Nc1nc(Nc2cccc(Cl)c2)c2ncn(C(C)C)c2n1`, for which the Z-AUC was 0.56 (inactive). Besides, the Z-AUC under setting [1] was 0.0457. Also, the Z-AUC (measured here: PEO4 Z-AUC) was found to be 0.284.

Turning to `NC(=O)Nc1cc(-c2ccc(CN3CCOCC3)cc2)sc1C(N)=O`, the Z-AUC is 0.59 (inactive). Under setting [1], the Z-AUC came to 0.476. Further, the Z-AUC (measured here: PEO4 Z-AUC) came out at 0.41.

With `O=C(Nc1cccc(Nc2ncc(Br)c(NCCc3cnc[nH]3)n2)c1)N1CCCC1`, the Z-AUC is -0.432 (inactive). Besides, the Z-AUC under setting [1] is -0.127. The Z-AUC (measured here: PEO4 Z-AUC) was -0.522.

For `CN(C)c1ccc(C(=O)NCCCCCCC(=O)NO)cc1`, the Z-AUC is -1.48 (inactive). The Z-AUC under setting [1] was -0.12. In addition, where the note is “measured here: PEO4 Z-AUC”, the Z-AUC was -0.674.

`CCNC(=O)c1cc2c(-c3cc(OCCN4CCCC4)c(Cl)cc3Cl)nc(N)nc2s1`: the Z-AUC is -0.792 (inactive). For the same compound, the Z-AUC under setting [1] was -0.714. In addition, the Z-AUC (measured here: PEO4 Z-AUC) was -0.886.

For `CCc1ccc(C(=O)Nc2cc(CN3CCN(C)CC3)cc(C(F)(F)F)c2)cc1C#Cc1cnc2ccnn2c1`, the Z-AUC was -0.668 (inactive). Under setting [1], the Z-AUC is -1.24. Also, where the note is “measured here: PEO4 Z-AUC”, the Z-AUC is -0.914.

With `Cn1cc(C2=C(c3c4n(c5ccccc35)CCC(CN)C4)C(=O)NC2=O)c2ccccc21` (stereo not drawn), the Z-AUC is 0.936 (inactive). Moreover, the Z-AUC under setting [1] was determined as 1.25. For the same compound, the Z-AUC (measured here: PEO4 Z-AUC) came out at 1.18.

As to `N#Cc1c(C2CCNCC2)cc(-c2c(O)cccc2OCC2CC2)nc1N`, the Z-AUC was 0.339 (inactive). In addition, under setting [1], the Z-AUC worked out at 0.598. Also, where the note is “measured here: PEO4 Z-AUC”, the Z-AUC stood at 0.733.

`Nc1ccc(C(=O)Nc2cccc(-c3nc(N4CCOCC4)c4oc5ncccc5c4n3)c2)cn1`: the Z-AUC is 0.0788 (inactive). Further, the Z-AUC under setting [1] is -0.164. For the setting “measured here: PEO4 Z-AUC”, the Z-AUC is 0.731.

Regarding `CC(C)C[C@@H](C=O)NC(=O)[C@H](CC(C)C)NC(=O)[C@H](CC(C)C)NC(=O)OCc1ccccc1` (Cbz-Leu-Leu-Leu-aldehyde), the Z-AUC was -0.0586 (inactive). The Z-AUC under setting [1] was -0.937. For the same compound, the Z-AUC (measured here: PEO4 Z-AUC) is -0.457.

In the case of `Cc1ccc(-n2[nH]c(C)c(N=Nc3cccc(-c4cccc(C(=O)O)c4)c3O)c2=O)cc1C`, the Z-AUC was -0.217 (inactive). The Z-AUC under setting [1] was -0.314. Moreover, where the note is “measured here: PEO4 Z-AUC”, the Z-AUC turned out to be 0.208.

On to `Cc1ccc2nc(NCCN)c3ncc(C)n3c2c1`, for which the Z-AUC is 0.876 (inactive). Further, the Z-AUC under setting [1] came to 0.537. The Z-AUC (measured here: PEO4 Z-AUC) was found to be 1.09.

Turning to `C[C@H]1[C@@H](OC(=O)CCC(=O)O)O[C@@H]2O[C@@]3(C)CC[C@@H]4[C@H](C)CC[C@@H]1[C@@]24OO3`, the Z-AUC is -0.162 (inactive). Further, the Z-AUC under setting [1] was -0.815. The Z-AUC (measured here: PEO4 Z-AUC) is -0.572.

`CC(C)n1cnc2c(NCCc3ccc(O)cc3)nc(-c3csc4ccccc34)nc21`: the Z-AUC was 0.419 (inactive). Moreover, the Z-AUC under setting [1] amounted to 0.415. The Z-AUC (measured here: PEO4 Z-AUC) stood at 0.466.

Turning to `Cn1cnc2c(F)c(Nc3ccc(Br)cc3F)c(C(=O)NOCCO)cc21`, the Z-AUC was -0.612 (inactive). For the same compound, the Z-AUC under setting [1] is -0.742. The Z-AUC (measured here: PEO4 Z-AUC) was -0.428.

In the case of `CC(C)(C)c1nc2c3cc[nH]c(=O)c3c3cc(F)ccc3c2[nH]1`, the Z-AUC was -0.0239 (inactive). Besides, the Z-AUC under setting [1] amounted to 0.604. For the same compound, the Z-AUC (measured here: PEO4 Z-AUC) was 0.212.

Take `O=c1ccn([C@@H]2O[C@H](CO)[C@H](O)[C@@H]2F)c(=O)[nH]1`: the Z-AUC is 0.179 (inactive). Also, the Z-AUC under setting [1] was 0.56. The Z-AUC (measured here: PEO4 Z-AUC) is 0.262.

On to `C[C@H](NC(=O)[C@@H](O)c1cc(F)cc(F)c1)C(=O)N[C@@H]1C(=O)N(C)c2ccccc2-c2ccccc21`, for which the Z-AUC is 0.549 (inactive). Further, the Z-AUC under setting [1] turned out to be 0.437. The Z-AUC (measured here: PEO4 Z-AUC) was determined as 0.274.

Regarding `Oc1cc2c(cc1O)C1c3ccc(O)c(O)c3OCC1(O)C2` (stereo not drawn), the Z-AUC is 1.52 (inactive). In addition, the Z-AUC under setting [1] is 1.33. Where the note is “measured here: PEO4 Z-AUC”, the Z-AUC was found to be 1.39.

As for `CCN(CC)CCCCNc1ncc2c(n1)N(C)C(=O)N(c1c(Cl)c(OC)cc(OC)c1Cl)C2`, the Z-AUC was 0.806 (inactive). In addition, under setting [1], the Z-AUC worked out at 1.27. The Z-AUC (measured here: PEO4 Z-AUC) turned out to be 0.972.

Turning to `O=C(NC1CC1)c1cccc(-c2ccc3c(NC(=O)C4CC4)n[nH]c3c2)c1`, the Z-AUC is -1.31 (inactive). In addition, the Z-AUC under setting [1] was -0.612. Moreover, the Z-AUC (measured here: PEO4 Z-AUC) was -0.0864.

`CCOc1cc2c(c(F)c1OCC)C(=N)N(CC(=O)c1cc(N3CCOCC3)c(OC)c(C(C)(C)C)c1)C2`: the Z-AUC was -0.189 (inactive). In addition, the Z-AUC under setting [1] stood at 0.331. For the same compound, the Z-AUC (measured here: PEO4 Z-AUC) is 0.119.

For `CC(=O)SCC(Cc1ccccc1)C(=O)NCC(=O)OCc1ccccc1` (stereo not drawn), the Z-AUC was 0.0229 (inactive). Under setting [1], the Z-AUC was 1.28. In addition, the Z-AUC (measured here: PEO4 Z-AUC) was determined as 0.777.

Regarding `Cc1cc(C(=O)NOCCO)c(Nc2ccc(I)cc2F)n(C)c1=O`, the Z-AUC was -0.774 (inactive). The Z-AUC under setting [1] was -1.14. The Z-AUC (measured here: PEO4 Z-AUC) is -0.82.

Take `Oc1ccc([C@@H]2Oc3ccc(O)cc3[C@@H]3CCC[C@@H]32)cc1`: the Z-AUC is 0.648 (inactive). Further, the Z-AUC under setting [1] was -0.25. Further, the Z-AUC (measured here: PEO4 Z-AUC) was -0.0299.

For the compound `COc1cc2c(cc1OC)[C@@H]1C(=O)c3ccc4c(c3O[C@@H]1CO2)C=CC(C)(C)O4`, the Z-AUC was -0.868 (inactive). For the same compound, the Z-AUC under setting [1] is -1.79. The Z-AUC (measured here: PEO4 Z-AUC) was -1.41.

`CN(C)CCN1C(=O)c2cccc3cc(N)cc(c23)C1=O`: the Z-AUC is -0.488 (inactive). The Z-AUC under setting [1] is -0.749. For the setting “measured here: PEO4 Z-AUC”, the Z-AUC was -0.88.

For `c1cncc(CN2CCC(n3ncc4c(N5CCOCC5)nc(-c5ccc6[nH]ccc6c5)nc43)CC2)c1`, the Z-AUC is -0.587 (inactive). In addition, the Z-AUC under setting [1] is -0.0764. In addition, the Z-AUC (measured here: PEO4 Z-AUC) was -0.549.

Consider `C[C@](Cc1c[nH]c2ccccc12)(NC(=O)OC1C2CC3CC(C2)CC1C3)C(=O)NC[C@H](NC(=O)CCC(=O)O)c1ccccc1` (stereo partly drawn), for which the Z-AUC was -0.246 (inactive). Also, under setting [1], the Z-AUC is -0.184. The Z-AUC (measured here: PEO4 Z-AUC) is -0.0323.
